# According to the supplement of paper PMC6609913:
# Structures can show the parent of a compound that is named as a salt. ± gives the standard deviation of the averaged measurements. The full ranking holds about 1,300 compounds; the median of “normalised cell viability” is about 1, and the lowest 2% start at about 0.14. The sample as a whole holds a higher share of the lowest values than the screen did.
# System: V-C8 (BRCA2-deficient hamster cells)
# Experiment: normalised cell viability (fraction of plate median); higher = more viable cells (less toxic)
# Settings: 5 µM
# Outline: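 Library drugs, held as 10 mM stocks in DMSO, were diluted to 5 μM in 100 μl medium and added to 96-well plates of V-C8 hamster cells, either lacking BRCA2 or with BRCA2 restored, 24 h after seeding. Plates ran for 3 days (screen 1) or 6 days (screen 2), alongside solvent-only wells. Viability came from a resazurin readout, median-plate normalised, as the mean of triplicate wells.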
Compound,normalised cell viability (treatment time: 3 days),normalised cell viability (treatment time: 6 days)
Cc1ncc([N+](=O)[O-])n1CCO [Metronidazole],0.914 ± 0.088,1.04 ± 0.058
COc1ccc(CN2CCN(C(c3ccc(F)cc3)c3ccc(F)cc3)CC2)c(OC)c1OC [Lomerizine hydrochloride],0.881 ± 0.042,0.799 ± 0.035
CC[N+](CC)(CC(=O)Nc1c(C)cccc1C)Cc1ccccc1 [Denatonium benzoate],1.01 ± 0.031,1.07 ± 0.019
CC(C)c1c(C(=O)Nc2ccccc2)c(-c2ccccc2)c(-c2ccc(F)cc2)n1CC[C@@H](O)C[C@@H](O)CC(=O)O [Atorvastatin],0.633 ± 0.051,0.734 ± 0.032
Cc1cc(NC(=O)C2=C(O)c3ccccc3S(=O)(=O)N2C)no1 [Isoxicam],1.04 ± 0.06,1.06 ± 0.042
Clc1ccc(C(Cn2ccnc2)OCc2c(Cl)cccc2Cl)c(Cl)c1 (stereo not given) [Isoconazole],1.12 ± 0.04,1.09 ± 0.045
CC[C@H](C)C(=O)O[C@H]1CCC=C2C=C[C@H](C)[C@H](CC[C@@H]3C[C@@H](O)CC(=O)O3)[C@H]21 [Mevastatin],0.23 ± 0.011,0.229 ± 0.0063
NCCCC(O)(P(=O)(O)O)P(=O)(O)O [Alendronate sodium],0.709 ± 0.1,0.515 ± 0.033
CC(=O)O[C@H]1C(=O)[C@@]2(C)[C@H]([C@H](OC(=O)c3ccccc3)[C@]3(O)C[C@H](OC(=O)[C@H](O)[C@@H](NC(=O)c4ccccc4)c4ccccc4)C(C)=C1C3(C)C)[C@]1(OC(C)=O)CO[C@@H]1C[C@@H]2O [Paclitaxel],0.193 ± 0.01,0.199 ± 0.0046
"CCN(CC)CCOc1ccc(C(=C(Cl)c2ccccc2)c2ccccc2)cc1 [Clomiphene citrate (Z,E)]",0.142 ± 0.002,0.118 ± 0.011
CCCCNc1c(C(=O)OCC)c(C)nc2c1cnn2CC [Tracazolate hydrochloride],0.947 ± 0.034,1.03 ± 0.013
C=CC[N@@+]12CC[C@@]34c5ccccc5N5/C=C6/[C@H]7C[C@H]8[C@@]9(CC[N@@+]8(CC=C)C/C7=C/CO)c7ccccc7N(/C=C(/[C@@H](C[C@@H]31)/C(=C\CO)C2)[C@H]54)[C@@H]69 [Alcuronium chloride],0.939 ± 0.13,1.03 ± 0.079
CC1(C)S[C@@H]2[C@H](NC(=O)[C@H](NC(=O)N3CCNC3=O)c3ccccc3)C(=O)N2[C@H]1C(=O)O [Azlocillin sodium salt],1.01 ± 0.015,0.988 ± 0.092
CCCCc1cc2ccccc2c(OCCN(C)C)n1 [Dimethisoquin hydrochloride],1.03 ± 0.087,1.04 ± 0.05
CC(C)(C)C(=O)OCOC(=O)[C@@H]1N2C(=O)[C@@H](NC(=O)[C@H](N)c3ccccc3)[C@H]2SC1(C)C [Pivampicillin],1.02 ± 0.075,1.01 ± 0.1
CCN(CC)CCN[C@@H](C(=O)OCCC(C)C)c1ccccc1 [Camylofine chlorhydrate],1.07 ± 0.065,0.978 ± 0.027
Nc1cc(-c2ccncc2)c[nH]c1=O [Amrinone],0.938 ± 0.029,0.951 ± 0.018
COc1ccc2[nH]cc(CCNC(C)=O)c2c1 [Melatonin],1.16 ± 0.068,1 ± 0.058
CC(C)(C)NCC(O)COc1cccc2c1CC(O)C(O)C2 (stereo not given) [Nadolol],1.02 ± 0.073,1.04 ± 0.035
"CC(O)(P(=O)(O)O)P(=O)(O)O [Etidronic acid, disodium salt]",1.03 ± 0.024,1.05 ± 0.046

Compound,normalised cell viability (treatment time: 3 days),normalised cell viability (treatment time: 6 days)
N[C@@H](C(=O)N[C@@H]1C(=O)N2C(C(=O)O)=C(Cl)CC[C@H]12)c1ccccc1 [Loracarbef],1.05 ± 0.1,1.06 ± 0.033
Cc1nc(=O)c2cc(CN(C)c3ccc(C(=O)N[C@@H](CCC(=O)O)C(=O)O)s3)ccc2[nH]1 [Raltitrexed],0.332 ± 0.028,0.432 ± 0.075
C[C@H](O)C(=O)Nc1c(I)c(C(=O)NC(CO)CO)c(I)c(C(=O)NC(CO)CO)c1I [Iopamidol],0.952 ± 0.093,1.09 ± 0.06
COC(=O)N/N=C/c1c[n+]([O-])c2ccccc2[n+]1[O-] [Carbadox],0.69 ± 0.18,0.549 ± 0.029
Clc1ccc(C(Cn2ccnc2)OCc2ccsc2Cl)c(Cl)c1 (stereo not given) [Tioconazole],0.97 ± 0.046,0.966 ± 0.059
NNc1nncc2ccccc12 [Hydralazine hydrochloride],0.9847 ± 0.0028,1.03 ± 0.027
COC(=O)Nc1nc2cc(Sc3ccccc3)ccc2[nH]1 [Fenbendazole],0.187 ± 0.0098,0.181 ± 0.013
CC(C)c1ccc2oc3nc(N)c(C(=O)O)cc3c(=O)c2c1 [Amlexanox],0.933 ± 0.034,1.03 ± 0.089
CCN(CC)CCCC(C)Nc1c2ccc(Cl)cc2nc2ccc(OC)cc12 (stereo not given) [Quinacrine dihydrochloride dihydrate],0.123 ± 0.011,0.108 ± 0.009
COc1cccc2c1C(=O)c1c(O)c3c(c(O)c1C2=O)C[C@@](O)(C(C)=O)C[C@@H]3O[C@H]1C[C@H](N)[C@H](O)[C@H](C)O1 [Daunorubicin hydrochloride],0.141 ± 0.011,0.124 ± 0.0055
COC1=C(OC)C(=O)C(CCCCCCCCCCO)=C(C)C1=O [Idebenone],0.648 ± 0.036,0.713 ± 0.04
CC(=O)N(O)CCCCCNC(=O)CCC(=O)N(O)CCCCCNC(=O)CCC(=O)N(O)CCCCCN [Deferoxamine mesylate],0.305 ± 0.021,0.198 ± 0.011
C=C[C@H]1CN2CC[C@H]1C[C@@H]2[C@@H](O)c1ccnc2ccc(OC)cc12 [Quinidine hydrochloride monohydrate],0.997 ± 0.0082,0.876 ± 0.16
CS(=O)(=O)c1ccc(C2=C(c3ccccc3)C(=O)OC2)cc1 [Rofecoxib],1.02 ± 0.065,1.02 ± 0.016
CN(CCCCCCCCCCN(C)C(=O)Oc1cccc([N+](C)(C)C)c1)C(=O)Oc1cccc([N+](C)(C)C)c1 [Demecarium bromide],0.828 ± 0.022,0.812 ± 0.013
O=C(CCCCC(=O)Nc1c(I)cc(I)c(C(=O)O)c1I)Nc1c(I)cc(I)c(C(=O)O)c1I [Iodipamide],1.03 ± 0.06,0.972 ± 0.029
C=C1C(=O)O[C@H]2[C@H]1CC/C(C)=C/CC[C@@]1(C)O[C@@H]21 [Parthenolide],0.199 ± 0.017,0.416 ± 0.11
CN1C(C)(C)CCCC1(C)C [Pempidine tartrate],0.993 ± 0.026,1.048 ± 0.004
CC(=O)OCC(=O)[C@@]1(OC(C)=O)[C@@H](C)C[C@H]2[C@@H]3C[C@H](F)C4=CC(=O)C=C[C@]4(C)[C@@]3(F)[C@@H](O)C[C@@]21C [Diflorasone Diacetate],1.18 ± 0.074,1.02 ± 0.051
CC(C)(C)c1ccc(C(O)CCCN2CCC(C(O)(c3ccccc3)c3ccccc3)CC2)cc1 (stereo not given) [Terfenadine],0.13 ± 0.0051,0.1 ± 0.0041
